Screening results deposited in PubChem by National Center for Advancing Translational Sciences (NCATS).
AmpC no deterg – qHTS Inhibitors of AmpC Beta-Lactamase (assay without detergent). P00811. AmpC nitrocefin hydrolysis, absorbance 480 nm, 0.0001% Triton. 330,000 compounds, 0.52% hits. AID 485341, 2010. Potency, µM (highest dose often 57.1 µM), for inactives: at the top dose activity change, negative = inhibition, actives largely listed as inhibitors;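 note: potency is the fitted concentration of half-maximal effect; plate controls were no compound for no effect and no enzyme for full effect; nearly all actives have a fitted effect of over 20% in size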
Target sequence (P00811 whole entry, looked up): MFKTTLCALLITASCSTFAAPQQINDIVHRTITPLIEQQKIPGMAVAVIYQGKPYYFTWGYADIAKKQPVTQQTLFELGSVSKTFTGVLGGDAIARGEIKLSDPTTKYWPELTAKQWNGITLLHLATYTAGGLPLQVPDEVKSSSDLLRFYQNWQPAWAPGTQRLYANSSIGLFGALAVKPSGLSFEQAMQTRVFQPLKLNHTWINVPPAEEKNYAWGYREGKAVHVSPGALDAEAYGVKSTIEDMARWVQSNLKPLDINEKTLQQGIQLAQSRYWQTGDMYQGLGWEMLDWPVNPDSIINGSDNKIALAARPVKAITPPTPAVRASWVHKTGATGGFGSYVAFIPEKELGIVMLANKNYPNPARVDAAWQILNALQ
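20 mM phosphate pH 7.0 + 0.01% (detergent screen) or 0.0001% Triton X-100; 5.3 nM AmpC reagent; cpd preinc 15 min RT; nitrocefin (800 uM stock) to start; A480 q20 s × 4 min; Activity was normalised to no-enzyme and no-compound control wells.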
NS1 function inh – qHTS Assay for Inhibitors of Influenza NS1 Protein Function | Potency, µM (doses to about 46.1 µM), for inactives: at the top dose activity, positive = more growth | 270,000 compounds, 0.4% hits | AID 2326, 2010; calls by dose curve; note: potency is the fitted concentration of half-maximal effect; actives are rising curves; nearly all actives have a fitted effect of over 50% in size
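Growth recovery, yeast-based: influenza A NS1 expressed in S. cerevisiae causes slow growth, and suppressors are detected by OD600. The parent strain without NS1 is used as positive control.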
Cycloheximide cs – Cycloheximide Counterscreen for Small Molecule Inhibitors of Shiga Toxin | max response, % | cell reporter, cycloheximide protein synthesis inhibition counterscreen | 300,000 compounds, 12% hits; in the data active = max response mostly above about 13%, no sharp cut-off; inactive = mostly below about 14%; note: read at 38.3 µM for the half of the compounds with a filed dose; 0% is about no effect
Shiga toxin inh – A qHTS for Small Molecule Inhibitors of Shiga Toxin; Vero cells, Shiga toxin protein synthesis inhibition reporter; inhibition, % at 38.7 µM; 290,000 compounds, 9.2% hits; AID 2315, 2010; in the data active = inhibition mostly above about 28%, no sharp cut-off; inactive = mostly below about 43%; note: 0% is about no effect
AmpC detergent – qHTS Inhibitors of AmpC Beta-Lactamase (assay with detergent); P00811; 370,000 compounds, 0.041% hits; Potency, µM (doses to about 114 µM), without a hit: at the top dose activity change, negative = inhibition, most hits filed as inhibitors; AmpC hydrolysis of nitrocefin, absorbance 480 nm, 0.01% Triton;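 note: potency is the fitted concentration of half-maximal effect; 0% = no-compound wells and -100% = no-enzyme wells; nearly all actives have a fitted effect of over 25% in size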
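20 mM phosphate pH 7.0 + 0.01% (detergent screen) or 0.0001% Triton X-100; 5.3 nM AmpC reagent; cpd preinc 15 min RT; nitrocefin (800 uM stock) to start; A480 q20 s × 4 min; Activity was normalised to no-enzyme and no-compound control wells.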
* marks the source's active call; other numbers are inactive results; ? = inconclusive; · = no result shown; + = active, no number; [ ] = remark or other dose. The sample as a whole holds a higher share of hits than the screen did. Unless noted, calls come from the whole dose curve; as a rule, active = well fitted curve in the direction sought with a large enough effect; inconclusive = small, poorly fitted or top-dose-only effect, or another doubt; inactive = no such curve, though single readings can be large; an effect the other way counts as inactive or inconclusive.

SMILES	AmpC no deterg	NS1 function inh	Cycloheximide cs	Shiga toxin inh	AmpC detergent
Cc1cccc(NC(=O)CSc2cn(CC(=O)N3CCCC3)c3ccccc23)c1C	·	·	·	·	-4%
O=C(CSc1nc2ccccc2o1)Nc1ccc(N2CCOCC2)cc1	1%	-5%	47*	62*	-12%
c1ncc(CCCC2CCNCC2)[nH]1	·	·	-5	2	·
COc1ccc(NC(=O)Nc2ccc3c(c2)OCO3)c(C)c1	2%	2%	66*	82*	2%
Cc1ccc(N=Nc2ccc3ccccc3c2O)cc1	-2%	30%	44*	·	-8%
O=C(NCCSCc1ccco1)Nc1ccccc1	?	-17%	48*	57	-3%
COc1ccc(/C=C2\SC(=NCc3ccccc3)NC2=O)cc1	-20%	12%	9	5	1%
Cc1cccc(CN2C(=O)CSc3ccc(C(=O)NC4CC4)cc32)c1	-18%	-6%	-2	-8	-5%
CSc1nsc(SCC(=O)Nc2ccc3c(c2)OCCO3)n1	-28%	-8%	41*	94	7%
O=C(/C=C/c1ccc(Cl)cc1)NC1CC2CCC1C2 (stereo unspecified)	1%[2.29 µM]	-47%	26*	129*	-8%
CCOc1cc(C(=O)Nc2cc3c(cc2N2CCCC2)n(C)c(=O)c(=O)n3C)cc(OCC)c1OCC	·	·	·	·	4%
COc1cc([N+](=O)[O-])cc(/C=N/NC(=O)CSc2ccccn2)c1O	-30%	2%	-2	12	-6%
COc1ccc(C(CC(=O)c2ccc(C)cc2)Nc2ccc([N+](=O)[O-])cc2)cc1 (stereo unspecified)	-45%	15%	28*	19	?
CCOC(=O)c1ccc(-n2nc(C)cc2C)cc1	-1%	-4%	15*	+	1%
Cc1csc(NC(=O)CSc2nc(=O)[nH]c3c2CCCC3)n1	-9%	10%	3	-2	9%
Cc1ccc(C)c(CN2C(=O)N(c3cc(Cl)ccc3C)S(=O)(=O)c3ccccc32)c1	·	·	·	·	7%
O=C(N/N=C/c1cccc(Br)c1)c1ccc(Cn2cc(Br)cn2)o1	-39%	-1%	17	56*	?
Oc1cccc(-c2nc(-c3cccs3)c(-c3cccs3)[nH]2)c1	·	·	·	·	10%
CC1=C(C(=O)NCc2ccc(C)cc2)C2(CCCCC2)OC1=O	·	·	·	·	0%
O=C(O)CSc1c2c(nc3cc(C(=O)Nc4ccc(F)c(Cl)c4)ccc13)CCC2	·	·	·	·	-1%
C=CCN(CC=C)S(=O)(=O)c1ccc2nc(NC(=O)C(C)C)sc2c1	-17%	-36%	-1	-10	?
CCCCN1C(=O)C2(NNc3ccccc3O2)c2ccccc21 (stereo unspecified)	-29%	-33%	47*	62*	4%
COC(=O)/C=C/c1ccc2c(c1)OCO2	-10%	·	22*	83*	-1%
Cc1c(C(=O)NCC(c2ccco2)N(C)C)oc2c(Cl)cccc12 (stereo unspecified)	27%	·	·	·	?
CCN(CC)c1ccc(NC(=O)CCc2nc3cccnc3n2Cc2cccs2)c(C)c1	·	·	·	·	-9%
SMILES	AmpC no deterg	NS1 function inh	Cycloheximide cs	Shiga toxin inh	AmpC detergent
O=C(c1c(F)cccc1F)N1CCCC(c2nc(-c3ccc(F)cc3)no2)C1 (stereo unspecified)	26%	-20%	24*	·	2%
O=C1C(=O)c2ccccc2-c2ccccc21	-18%	-39%	-12	-41	-4%
Cc1nn2cc(-c3ccc(N)cc3)nc2s1	-10%	0%	35*	69*	-3%
O/N=C/c1cc(Cl)ccc1OCc1ccccc1Cl	-44%	9%	-4	-4	8%
O=S(=O)(c1ccc(=S)[nH]c1)N1CCCC1	-12%	·	·	·	·
O=C(O)c1ccc(/C=N/NC(=O)c2ccc3c(c2)OCCO3)cc1	-33%	?	21*	22	3%
CCCN1Cc2cc(OC)ccc2-c2ccccc2S1(=O)=O	-16%	·	·	·	·
COc1ccc(C(=O)Nc2ccc3oc(-c4ccc(OC)cc4)nc3c2)cc1	·	·	·	·	0%
CCOCCCNC(=O)C1CCN(Cc2cccc(OCc3ccccc3)c2)CC1	73%	15%	7	1	1%
Cc1ccc2c(c1)C1(C=CC(=O)C=C1)CC(=O)N2C	·	·	16	-5	·
O=C(CNC(=O)c1ccccn1)N/N=C/c1ccc2c(c1)OCO2	-8%	·	42*	100*	2%
CCC(=O)Oc1ccc(C(=O)Nc2ccc3c(c2)C(=O)N(C2CCCCC2)C3=O)cc1	-24%	5%	-6	-21	0%
COc1ccc(CCC(=O)NCC23CC4CC(CC(C4)C2)C3)cc1	-4%	-12%	15*	-19	0%
CC(C)=CCc1c(O)cc2c(c1O)C(=O)CC(c1ccc(O)cc1)O2 (stereo unspecified)	?	-88%	23*	29	-3%
O=C(/C=C\c1ccccc1[N+](=O)[O-])Nc1ccccc1	-34%	·	39*	52*	1%
Cc1ccc(S(=O)(=O)NC(=O)c2cc(C)n(-c3ccc(N(C)C)cc3)c2C)cc1	-23%	14%	19*	51*	-4%
O=C(Nc1nnc(/C=C/c2ccccc2)s1)c1ccco1	-16%	-55%	30*	63*	4%
Cc1nn(CC(=O)NCc2ccco2)c(=O)c2cc3ccccc3n12	·	·	·	·	20%
COCCCNC(=O)c1cnn(-c2ccccc2Cl)c1C1CCN(C(=O)OC(C)(C)C)CC1	·	·	·	·	19%
C=CCn1c(Cc2c[nH]c3ccccc23)n[nH]c1=S	-19%	?	12*	13	-1%
Cc1nc2cccc([N+](=O)[O-])c2n1CCCN(C)C	·	-9%	·	·	·
Nc1c(-c2ccc(Cl)cc2)cnn1-c1cccc([N+](=O)[O-])c1	-28%	1%	19*	87*	-5%
COc1ccccc1NC1=Nc2cccc3cccc1c23	-18%	-5%	14*	20	4%
N[C@@H](CSC1(c2ccc(Cl)cc2)c2ccccc2-c2ccccc21)C(=O)O	·	13%	·	·	·
CCCC(=O)N(CCN1CCOCC1)c1nc2c(OCC)cccc2s1	154%	-23%	-3	-8	-8%
Cc1cccc2nc(CSc3ccc(Cl)cc3)cn12	-12%	-33%	49*	91*	3%
CCC(=O)c1ccc(SC(=O)N(C)C)cc1O	-7%	-2%	15*	27	3%
